Results on 66 compounds are retold here after PubChem BioAssay AID449764 (Southern Research Specialized Biocontainment Screening …, 2010).

Each structure is given as a SMILES string. In all, about 2,300 compounds went through this assay and about 1,700 (74%) were called active. No rule for the calls is given here. So high a share suggests a set chosen from earlier hits. The list shows a part of the results. Results with a measured potency or affinity are listed apart.

This experiment is described as follows: Mycobacterium tuberculosis H37Rv growth inhibition, no glycerol, confirmatory dose response (AID 449764).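 Also: growth read after 7 days of incubation.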 As to conditions: series mostly up to 100 µM; inhibition: at the top concentration.
Turning to `C=CCn1c(Cc2cccs2)nnc1SCC(=O)Nc1ccc(C(=O)OCC)cc1`, the inhibition (commonly the change of the read-out against control, counted positive when it falls) was 0.82% (inactive).
The same measure for `CCCCCCCC(=O)N/N=C(/C)c1c(O)cc(C)oc1=O`: -9.85% (inactive); for `CN1CCN(CC/C=C2/c3ccccc3Sc3ccc(S(=O)(=O)N(C)C)cc32)CC1`: -1.39% (inactive); for `O=c1oc2cc(O)ccc2c2ccccc12`: -2.92% (inactive).
As for `CCCCCOc1ccc(N2C(=O)C3C4C=CC(C3C2=O)N(C)C4=O)cc1` (stereo unspecified), the figure is -6.07% (inactive); as for `O=c1c2cc(-c3ccccc3)sc2ncn1/N=C/c1ccco1`, 26.1% (inactive).
The same measure for `O=C(NC1CCCCC1)C(c1ccc2ncccc2c1)N(Cc1ccco1)C(=O)c1ccc2c(c1)OCCO2` (stereo unspecified): 4.79% (inactive); for `CCCCc1ccc(NC=C2C(=O)OC3(CCCCC3)OC2=O)cc1`: 1.5% (inactive); for `O=C(Nc1ccc(N2CCOCC2)c(Cl)c1)c1c(F)c(F)c(F)c(F)c1F`: 16.1% (inactive).
For `Cc1cc(N2CCCCC2)n2ncc(-c3ccc(Cl)cc3)c2n1`, the “inhibition” value was 4.56% (inactive).
As for `CCSCc1nnc(SCC(=O)Nc2cccc(SC)c2)n1C`, the figure is 0.62% (inactive).
Regarding `Cc1ccc(C(=O)N/N=C/C=C/c2ccccc2)cc1`, the “inhibition” value is -6.65% (inactive).
As to `Cc1nn(Cc2ccccc2)c(C)c1C(=O)OCC(=O)c1cc(C)n(CC(F)(F)F)c1C`, the “inhibition” value is 2.72% (inactive).
`CCCCCC(=O)Nc1cccc2ccccc12`: the “inhibition” value is 24.4% (inactive).
With `Cc1cc(C)c2nc(N3CCCC(C(=O)N4CCN(c5ncccn5)CC4)C3)sc2c1` (stereo unspecified), the “inhibition” value was -1.73% (inactive).
For `Cc1c(NC(=O)c2ccc([N+](=O)[O-])o2)cccc1-c1nc2ncccc2o1`, the “inhibition” value is -10.9% (inactive).
The same measure for `CCCCCOC(=O)Nc1nnc(CCCCC)s1`: -0.7% (inactive).
As for `C/C(CC(=O)Nc1ccc(C)c(Cl)c1)=N\NC(=O)Cc1cnc(N)s1`, the figure is 21.7% (inactive); as for `Cc1ccc(N/N=C/C=C/c2ccco2)cc1`, 13.8% (inactive); as for `CCOC(=O)N1CCN=C1SCc1ccc(C(F)(F)F)cc1`, 3.73% (inactive).
Take `O=C(CSc1nc2ccccc2[nH]1)N1c2ccccc2Sc2ccccc21`: the “inhibition” value is 4.61% (inactive).
Consider `CCOC(=O)Oc1ccc2oc(C)c(C(=O)OCCOC)c2c1`, for which the “inhibition” value was 7.24% (inactive).
Turning to `C=CC[N@@+]12CC[C@]34c5ccccc5N5/C=C6\C7N(/C=C(\C53)[C@@H](C[C@@H]41)/C(=C/CO)C2)c1ccccc1[C@@]71CC[N@@+]2(CC=C)C/C(=C\CO)[C@@H]6C[C@@H]12` (stereo partly specified), the “inhibition” value is 15.8% (inactive).
The same measure for `CCOC(=O)c1c(CN2CCN(Cc3ccccc3)CC2)n(C)c2cc(Br)c(OC)cc12`: 2.08% (inactive); for `O=C1N[C@@H](Cc2ccccc2)C(=O)N2[C@H]3Nc4ccccc4[C@@]3([C@]34C[C@H]5C(=O)N[C@@H](Cc6ccccc6)C(=O)N5[C@H]3Nc3ccccc34)C[C@@H]12`: 27.3% (inactive); for `CCC(=O)c1coc2ccc(O)cc12`: 3.23% (inactive).
As for `CC(C)NCC(O)c1ccc(O)c(O)c1` (stereo unspecified), the figure is -0.07% (inactive); as for `CCc1ccc(-n2nc3cc(C)c(N)cc3n2)cc1`, 9.43% (inactive); as for `CCOc1ccc(N2C(=O)CS/C2=C(\C(Cl)=C(Cl)Cl)[N+](=O)[O-])cc1`, -1.12% (inactive).
The same measure for `CC(=O)c1c(C)n([O-])c2cc(F)c(F)cc2[n+]1=O`: -9.5% (inactive).
On to `CCCCn1c(-c2ccc(C(C)(C)C)cc2)nc2cc3[nH]c(=O)c(C(C)C)nc3cc21`, for which the “inhibition” value is 4.74% (inactive).
As for `Cc1nn(-c2ccccc2)c(N2CCCC2)c1/C=N/Nc1ccc(S(N)(=O)=O)cc1[N+](=O)[O-]`, the figure is 14.3% (inactive); as for `CC(=O)/C(=N\Nc1ccc(C)cc1)N1CCOCC1`, 1.57% (inactive).
The same measure for `Cc1ccc(C(=O)CCC(=O)OCC(=O)Nc2c(C)nn(-c3ccccc3)c2C)cc1`: -6.34% (inactive).
As for `CCCCCn1c(CN2CCN(c3cccc(Cl)c3)CC2)nc2c1c(=O)[nH]c(=O)n2C`, the figure is 11.1% (inactive).
In the case of `Cc1ccc(Sc2ccc(/C=C3/C(=O)NN(c4ccccc4)C3=O)o2)cc1`, the “inhibition” value was -5.58% (inactive).
The same measure for `CSc1cccc(N=C2C(=O)Nc3ccccc32)c1`: -2.79% (inactive); for `COc1cccc(C(=O)/C=C2\Sc3ccccc3N2C)c1`: 8.66% (inactive).
For `Fc1ccc(-c2nnc(CSc3nnc(-c4cccs4)o3)o2)cc1`, the “inhibition” value is 1.3% (inactive).
As for `CC/C(=C\C(=O)c1cccnc1)Nc1ccc(C)c(C)c1`, the figure is 10.2% (inactive); as for `C=C(C)C1CC=C(C)/C(=N/NC(=O)CNc2ccc(OCC)cc2)C1` (stereo unspecified), -7.09% (inactive); as for `Cc1[nH]nc2nc3c(c(OC(=O)c4ccccc4)c12)c(=O)n(C)c(=O)n3C`, -48% (inactive).
As for `O=C1CC(Nc2ccc3ccccc3c2)C(=O)N1Cc1ccccc1` (stereo unspecified), the figure is -40.4% (inactive); as for `O=C(COC(=O)C1CCN(c2ccc(C(F)(F)F)cn2)CC1)Nc1ccc(F)cc1[N+](=O)[O-]`, 3.56% (inactive).
As for `Cc1ccc(N=Nc2c(C)[nH]n(C(N)=S)c2=O)cc1`, the figure is 0.95% (inactive); as for `O=C(Nc1cccc(C(F)(F)F)c1)c1ccc2nc(-c3ccco3)c(-c3ccco3)nc2c1`, -1.75% (inactive).
As to `Nc1cccc(-c2cc3ccccc3oc2=O)c1`, the “inhibition” value is 0.03% (inactive).
The same measure for `CC(C)c1nnc(NC(=O)CCC(=O)N2CCN(c3ccc(Cl)cc3)CC2)s1`: 18% (inactive).
The same measure for `CCCC(=O)Nc1sc2c(c1C#N)CCCCC2`: -7.16% (inactive); for `O=[N+]([O-])c1ccc(COc2ccc(-c3[nH]ncc3-c3ccc(Cl)cc3)c(O)c2)cc1`: -5.46% (inactive).
As for `Cc1nc(S/C(=C/c2ccc(-c3ccc(Cl)cc3)o2)C(=O)O)n[nH]1`, the figure is 0.99% (inactive).
`Cc1ccc(NN=C2c3ccccc3-c3ccccc32)cc1`: the “inhibition” value was -1.03% (inactive).
The same measure for `CN1CCC(=NNC(=O)C(=O)Nc2ccccc2F)CC1`: -0.59% (inactive); for `O=C(Nc1cccc(-c2ccc(N3CCCCC3)nn2)c1)c1ccc(Br)o1`: 4.5% (inactive); for `CCOC(=O)c1sc(C)c2c(=O)n(CC(=O)c3ccc(Br)cc3)nnc12`: -0.02% (inactive).
Turning to `CCOC(=O)c1ccc(N2CC(O)=C(c3nc4ccccc4c(=O)[nH]3)C2=N)cc1`, the “inhibition” value was 0.03% (inactive).
The same measure for `CCN(CC)S(=O)(=O)c1cccc(NC(=O)Nc2cccc(C(F)(F)F)c2)c1`: 13.6% (inactive); for `Cc1ccc(-c2cccc(NC(=O)C3C4C=CC(C4)C3C(=O)O)c2)o1` (stereo unspecified): 19.9% (inactive); for `CC1Nc2ncnc(N3CCN(c4ccccc4)CC3)c2N(Cc2ccc(Br)cc2)C1=O` (stereo unspecified): 2.31% (inactive).
As for `COc1cc2[nH]c3c(N4CCN(c5ccccn5)CC4)ncnc3c2cc1OC`, the figure is 4.78% (inactive); as for `Clc1ccc(CSc2ncn[nH]2)cc1`, 5.76% (inactive); as for `COc1ccc(-c2ccnc3nc(N4CCN(c5ccccc5)CC4)nn23)cc1`, 9.15% (inactive).
The same measure for `c1ccc(CCN2CN=C(Nc3nc4ccccc4o3)NC2)cc1`: -12.8% (inactive); for `Cc1ccc(NC(=O)COC(=O)c2ccc(=O)n(Cc3ccccc3)n2)cc1F`: -2.62% (inactive); for `COc1cc(OC)nc(Oc2ccccc2C(=O)Oc2ccc(Cl)cc2)n1`: 5.33% (inactive).
In the case of `CCNc1nc(NC(C)(C)C)nc(N2CCCCC2)n1`, the “inhibition” value was 6.41% (inactive).
